Source: PubChem (National Center for Advancing Translational Sciences (NCATS))
In the library only some 11% were active in any assay of this set; here they are far more common.
NPR1 antag: antagonists of human natriuretic peptide receptor Npr1; AID 1347048; 1.6% of 76,000 active; HEK293 hNpr1 GloSensor cGMP, ANP-stimulated luminescence; Potency, µM (series often up to 46.3 µM), for inactives: at the top dose activity change, negative = inhibition, actives largely listed as inhibitors; calls by dose curve; also: nearly all actives have a fitted effect of over 60% in size
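Compound pre-incubated 30 min at room temperature on GloSensor-loaded HEK293 cells stably carrying hNpr1 and the pGS-40F cGMP biosensor. Stimulation uses hNppA at 0.1 nM final; luminescence is taken at baseline and 20 min post-agonist.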
HEK cytotox: cytotoxic compounds in HEK 293 cells | 6.6% of 94,000 active | AID 1345083 | HEK 293 viability, ATP luminescence (CellTiter-Glo), 48-72 h | Potency, µM (highest dose often 115 µM), inactives show at the top dose activity change, negative = cytotoxicity, usual class: inhibitors; also: nearly all actives have a fitted effect of over 60% in size
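HEK 293 cells at 250 cells/well were exposed to compounds by pintool transfer for 48 or 72 hr at 37 degree Celsius, 5% CO2. Viability was read as ATP-coupled luminescence with CellTiter-Glo after 10 min at room temperature.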
Luciferase inh: blocks purified firefly luciferase enzyme activity | P08659 | purified P. pyralis luciferase, luminescence, biochemical | Potency, µM (titrated, usually from 115 µM), hits mostly inhibitors | 2.5% of 76,000 active; also: nearly all actives have a fitted effect of over 65% in size
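Biochemical qHTS: compound (6-point titration) added to 10uM D-luciferin plus 10uM ATP in Tris acetate pH 7.5 buffer with Mg, Tween-20 and BSA, then purified enzyme at 10nM; light output imaged.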
NIH3T3 tox: cytotoxic compounds in NIH 3T3 cells. Potency, µM (top dose mostly 96.7 µM), for inactives: at the top dose activity change, negative = cytotoxicity, actives largely listed as inhibitors. NIH 3T3 viability, CellTiter-Glo ATP luminescence, 48-72 h. 4.3% of 94,000 active; also: nearly all actives have a fitted effect of over 55% in size
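First NIH 3T3 cells are plated at 400 cells/well; next compound is pinned in; then plates incubate 48 or 72 hr at 37 °C; finally CellTiter-Glo is added and luminescence read after 10 min.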
* hit, by the source's call; i = inactive; ? = inconclusive; nt = not tested or not shown; [ ] = remark or other dose. Unless noted, calls follow the shape of the dose curve; as a rule, active = well fitted curve in the direction sought with a large enough effect; inconclusive = small, poorly fitted or top-dose-only effect, or another doubt; inactive = no such curve, though single readings can be large; an effect the other way counts as inactive or inconclusive. % is scaled to controls: 0 for no effect and ±100 for the full control effect; potency is read from the fitted curve at half-maximal effect.

SMILES | NPR1 antag | HEK cytotox | Luciferase inh | NIH3T3 tox
Cn1cc(CN2CCNc3cc(Nc4ccccc4)ncc3C2)cn1 | 1%[70.6 µM] | -60%[172 µM] | 28µM* | ?
CNC(=O)N1CCC(Cc2noc(C3CCOCC3)n2)C1 (stereo not drawn) | -6% | -23% | i | -1%
CCCCCC(=O)N1[C@@H](c2ccco2)[C@@H](C(=O)NC)C[C@]12CCCCN(CCOC)C2=O | nt | -19% | nt | ?
Cc1cccc(-c2noc([C@@H]3Cc4nc[nH]c4CN3C(=O)COCC(=O)O)n2)c1 | -1%[70.6 µM] | -8%[172 µM] | 56µM* | -28%[174 µM]
COc1ccc(-c2cc(N3CCCC(NC(=O)c4cccc(C#N)c4)C3)n[nH]2)cc1 (stereo not drawn) | -16% | ? | 20µM* | ?
O=C(CN1C(=O)NC2(CCS(=O)(=O)CC2)C1=O)Nc1ccc2c(c1)OCCO2 | -5% | 1% | 35µM* | i
Cc1ncsc1CN1CCC(N2C(=O)C(OCC3CC3)C23CCCCC3)CC1 (stereo not drawn) | -2% | ? | i | -27%
COCCNc1ncccc1-c1noc([C@@H]2CCCN2CC(C)(C)C)n1 | 1%[70.6 µM] | ? | i | 50µM*
CC(C)c1nccn1CCCNC(=O)c1ccc(N2CCCCCC2)nc1 | -11% | 79µM* | i | ?
O=C(c1ccco1)N1CC(Oc2ccc(-c3nc(-c4ccccc4)no3)cc2)C1 | ? | 20µM* | ? | 28µM*
COc1ccccc1Nc1ncc2c(n1)CN(C(=O)c1ccc(Cl)cc1)CCN2 | -30%[70.6 µM] | ? | i | ?
CC1CCN(CC(=O)N2CCC(c3nc4ccccc4o3)CC2)C1=O (stereo not drawn) | -3% | -5% | i | 2%
CN1C[C@@H](NC(=O)Nc2ccc(C(F)(F)F)cc2)C[C@H]1c1nc(-c2ccc(Cl)cc2)no1 | ? | 20µM* | i | 8.9µM*
CNC(=O)CCn1ncc2cc(OC3CCc4cccc(-c5ccc(F)cc5)c43)ccc21 (stereo not drawn) | -19%[70.6 µM] | 63µM* | i | ?
OC(c1nc(Nc2ccc(Cl)c(C(F)(F)F)c2)n[nH]1)C1CC1 (stereo not drawn) | ? | 56µM* | ? | 50µM*
Cc1nn(-c2ccc(C(F)(F)F)cc2)c(C)c1[C@@H]1C=C[C@@H](NC(=O)CSCC(=O)O)C1 | -2% | ? | i | -14%
O=C(c1ccccc1F)N1CCn2c(nnc2C2CCNCC2)C1 | nt | 4% | nt | 28µM*
COc1ccccc1-c1ccc2ncc(Nc3ccnc(N4CCOCC4)c3)n2n1 | -24%[70.6 µM] | ? | i | ?
COc1ccc(NC(=O)N2Cc3[nH]cnc3C[C@H]2c2nc(-c3ccc(F)cc3)no2)cc1 | -30%[70.6 µM] | ? | ? | 50µM*
O=C(c1ccc2ccccc2n1)N1CCC(c2nc(CCOCC3CC3)no2)C1 (stereo not drawn) | nt | -7% | nt | -23%
COc1ccc(-c2noc(-c3cccn3CC(=O)Nc3ccccc3C)n2)cc1F | 2% | -10% | i | -1%
Cc1oc(-c2cccc(C(F)(F)F)c2)nc1CN(C)Cc1cnn(C)c1 | -1% | ? | i | -30%
Cc1cccc(-n2nc(C)c(CCC(=O)N3CCOCC3)c2Oc2ccccc2C)c1 | -12% | ? | i | ?
O=C1COc2ccc(-c3cccnc3)nc2CN1Cc1ccc(C(F)(F)F)cc1 | -17%[70.6 µM] | ? | i | ?
CSCCC(=O)N1CCCC(CCc2ccccc2F)C1 (stereo not drawn) | -4% | ? | i | 40µM*
SMILES | NPR1 antag | HEK cytotox | Luciferase inh | NIH3T3 tox
CCCC(=O)NC1CCN(c2ccnc3ccnn23)CC1 | nt | i | nt | -8%[138 µM]
Fc1ccccc1-c1nnc([C@H]2CCN(Cc3ccccc3)C2)o1 | 1%[70.6 µM] | -22%[172 µM] | ? | ?
CCCC(=O)N1Cc2ccccc2CC2(CCCN(C)C2)C1 (stereo not drawn) | nt | 89µM* | nt | ?
C=CCNC(=O)N[C@H]1CCN(C(=O)CSC)[C@@H]1C(=O)N[C@@H](Cc1cccs1)C(N)=O | 2% | -8% | i | -1%
COc1cc(OC)c(CNC(=O)c2c(C)noc2-c2cccs2)c(OC)c1 | -3% | 79µM* | i | ?
COc1ccc(C(=O)NC2CCN(c3ccnc4ccnn34)C2)cc1 (stereo not drawn) | nt | 50µM* | nt | ?
CC(C)CNC(=O)c1ccc2c(c1)NC(C)(CNc1ccccc1)CO2 (stereo not drawn) | -22%[70.6 µM] | ? | i | ?
COc1ccc(-c2ccnc(-c3nnc(C)n3C3CCCCC3)c2)cc1OC | -2%[70.6 µM] | ? | i | ?
COCCN[C@@H]1C[C@@H]2c3[nH]c4ccccc4c3C[C@@H](C(=O)OC)N2[C@H](c2ccccc2)C1 | ? | 28µM* | ? | 32µM*
O=C(NCCc1ccccc1)C1CCCN(c2ccnc3ccnn23)C1 (stereo not drawn) | nt | ? | nt | -29%[138 µM]
CCCCCC(=O)Nc1nc2c(s1)C[C@@H]1[C@](C)(CO)[C@H](O)CC[C@@]1(C)[C@@H]2CC(=O)N(C)Cc1ccccc1 | -11% | 28µM* | i | 50µM*
COCC(=O)N1CCCC(c2nn(C)c(=O)n2C(C)C)C1 (stereo not drawn) | 0% | -1% | i | -6%
OCC1CCN(Cc2cc3cc4c(cc3nc2-c2ccc(Cl)cc2)OCO4)CC1 | -3% | ? | 32µM* | ?
COc1ccc(Cn2nc(-c3ccccc3)nc2C2CCC(=O)NC2)cc1 (stereo not drawn) | 6% | ? | 35µM* | -15%
O=C(COc1ccc(F)cc1)N1CC(Oc2cccc(-c3nc(-c4ccccc4)no3)c2)C1 | -17% | ? | ? | ?
O=c1[nH]c(N2CCOCC2)nc2c1CCN(Cc1ccc(Cl)c(F)c1)CC2 | 0% | ? | i | ?
Cc1ccc(-n2c(C3CCN(C(=O)c4cccc(F)c4)CC3)n[nH]c2=O)cc1 | 3% | 12% | i | 35µM*
O=C(Cc1ccccc1Cl)N1CCC(Cc2nc(-c3ccccc3)no2)CC1 | ? | ? | i | ?
O=C(NCC1CC1)c1nc2c(o1)CCN(CCCc1ccccc1)CC2 | 3%[70.6 µM] | ? | ? | -20%[138 µM]
O[C@@H]1CC(CNCC2CCCC2)(COc2cccnc2)C[C@@H]1O (stereo partly drawn) | -11%[70.6 µM] | -2%[172 µM] | i | -4%[138 µM]
COc1ccc(-c2cc(N3CCC(NC(=O)c4ccc(Cl)cc4)C3)n[nH]2)cc1 (stereo not drawn) | -13% | ? | i | ?
O=C(NCc1ccc(F)cc1)C1CN(C2CCCC2)C(=O)N1 (stereo not drawn) | nt | ? | nt | -21%[138 µM]
CN(Cc1ccccc1)Cc1cc(C[C@H]2CNCC[C@H]2CC(=O)NC2CCCCC2)no1 | -3% | ? | i | 79µM*
